Measured values reported in PubChem BioAssay.
A number with no mark means an inactive call. For part of these data: Results with a measured potency or affinity are listed apart. Activity calls are given as the source filed them. Unless noted, how the calls were made is not given here.

Legend:
[1] = antimalarial activity against Dd2 strain (AID 2302;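 active means growth inhibition above 50% at the single 2 µM test dose, taken to imply half-maximal potency below 2 µM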;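 further: 0% = DMSO untreated growth and 100% = chloroquine plus artemisinin killed control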); settings: P. falciparum Dd2 in RBCs, LDH growth readout, 72 h; at 2 µM; hits give high values
[2] = HepG2 cytotoxicity, primary screen, cytotoxicity control for P. falciparum antimalarial project, cell-based, ATP luminescence (AID 2303;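 active means inhibition above 50%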;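 further: 0% = DMSO wells and 100% = digitonin-killed cells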); settings: HepG2 viability, 24-48 h, at 10 µM, hits give high values
[3] = molecular target: L-lactate dehydrogenase (Plasmodium falciparum (isolate CDC / Honduras)) (UniProt Q27743); test: PfLDH activity inhibition – cell lysate, 3D7 strain, counter-screen for P. falciparum growth inhibition project (AID 2304);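 further: 0% = vehicle and 100% = reference inhibitor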; settings: P. falciparum 3D7 crude extract, LDH APAD/NBT absorbance; at 2 µM; hits give high values
[4] = inhibition of 3D7 malaria parasite growth – strain 3D7 (AID 2306);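 further: 0% = DMSO wells and 100% = chloroquine plus artemisinin control wells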; settings: P. falciparum 3D7 erythrocytic growth, LDH absorbance, 72 h; at 2 µM; hits give high values
[5] = molecular target: Calcium-dependent protein kinase 1 (Plasmodium falciparum (isolate 3D7)) (UniProt P62344); test: PfCDPK1 kinase inhibitors, biochemical, TCAMS library (AID 1159585; cut-off not given, nearly all actives have IC50 up to about 0.98 µM;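 further: inhibitors leave more ATP so luminescence rises with inhibition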); settings: recombinant PfCDPK1, Kinase-Glo ATP depletion luminescence
[6] = molecular target: Plasmodium falciparum protein kinase 6 (PK6, PF3D7_1337100) (UniProt Q8IDW1); test: PfPK6 kinase inhibitors, biochemical, TCAMS library (AID 1159586); settings: recombinant PfPK6, Kinase-Glo ATP depletion luminescence
[7] = molecular target: Protein kinase 7 (PK7), Plasmodium falciparum 3D7 (PF3D7_0213400) (UniProt Q7YTF7); test: inhibition of Plasmodium PK7 catalytic activity – biochemical, TCAMS antimalarial set, Kinase-Glo luminescence (AID 1159587); settings: recombinant PfPK7, Kinase-Glo ATP depletion luminescence
[8] = molecular target: Calcium-dependent protein kinase 4 (Plasmodium falciparum (isolate 3D7)) (UniProt Q8IBS5); test: PfCDPK4 kinase inhibitors, biochemical, TCAMS library (AID 1159588; cut-off not given, nearly all actives have IC50 up to about 0.91 µM); settings: recombinant PfCDPK4, Kinase-Glo ATP depletion luminescence
Sequence of Calcium-dependent protein kinase 4 (Plasmodium falciparum (isolate 3D7)) (Q8IBS5 whole entry, looked up): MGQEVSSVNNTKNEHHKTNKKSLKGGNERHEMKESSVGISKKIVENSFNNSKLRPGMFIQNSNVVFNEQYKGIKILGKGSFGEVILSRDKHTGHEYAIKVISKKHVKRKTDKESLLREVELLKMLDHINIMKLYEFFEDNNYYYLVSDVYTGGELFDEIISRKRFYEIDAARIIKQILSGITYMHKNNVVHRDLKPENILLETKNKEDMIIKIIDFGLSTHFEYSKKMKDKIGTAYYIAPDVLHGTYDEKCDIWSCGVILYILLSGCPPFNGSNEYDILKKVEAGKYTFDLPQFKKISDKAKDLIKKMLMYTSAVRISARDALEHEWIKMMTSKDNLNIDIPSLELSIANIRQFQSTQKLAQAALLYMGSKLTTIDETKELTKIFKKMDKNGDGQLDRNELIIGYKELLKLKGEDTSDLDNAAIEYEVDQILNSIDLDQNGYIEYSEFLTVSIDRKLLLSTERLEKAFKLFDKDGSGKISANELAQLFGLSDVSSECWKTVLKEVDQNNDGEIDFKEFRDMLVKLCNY

Sequence of L-lactate dehydrogenase (Plasmodium falciparum (isolate CDC / Honduras)) (Q27743 whole entry, looked up): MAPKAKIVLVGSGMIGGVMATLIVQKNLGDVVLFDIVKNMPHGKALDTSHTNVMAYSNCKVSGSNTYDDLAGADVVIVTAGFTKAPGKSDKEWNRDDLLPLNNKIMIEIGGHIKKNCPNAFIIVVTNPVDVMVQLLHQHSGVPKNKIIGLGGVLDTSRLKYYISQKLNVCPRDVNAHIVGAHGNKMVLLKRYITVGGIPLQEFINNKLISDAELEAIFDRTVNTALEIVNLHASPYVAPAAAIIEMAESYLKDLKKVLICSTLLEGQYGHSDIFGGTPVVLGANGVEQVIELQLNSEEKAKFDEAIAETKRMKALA
Sequence of Calcium-dependent protein kinase 1 (Plasmodium falciparum (isolate 3D7)) (P62344 whole entry, looked up): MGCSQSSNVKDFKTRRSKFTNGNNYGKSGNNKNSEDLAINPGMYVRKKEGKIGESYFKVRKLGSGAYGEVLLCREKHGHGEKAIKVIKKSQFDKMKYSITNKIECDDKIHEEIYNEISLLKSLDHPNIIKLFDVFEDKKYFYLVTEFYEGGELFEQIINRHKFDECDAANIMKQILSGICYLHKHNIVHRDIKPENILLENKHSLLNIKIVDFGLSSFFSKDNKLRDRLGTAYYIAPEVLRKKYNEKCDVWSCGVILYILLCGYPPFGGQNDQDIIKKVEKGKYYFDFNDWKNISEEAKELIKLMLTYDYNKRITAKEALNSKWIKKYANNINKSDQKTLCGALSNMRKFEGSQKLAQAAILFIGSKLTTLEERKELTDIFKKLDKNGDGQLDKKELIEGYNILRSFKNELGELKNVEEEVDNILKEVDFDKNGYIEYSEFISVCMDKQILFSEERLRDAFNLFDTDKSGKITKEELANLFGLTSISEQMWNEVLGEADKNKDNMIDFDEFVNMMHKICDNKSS
Sequence of Protein kinase 7 (PK7), Plasmodium falciparum 3D7 (PF3D7_0213400) (Q7YTF7 1-343): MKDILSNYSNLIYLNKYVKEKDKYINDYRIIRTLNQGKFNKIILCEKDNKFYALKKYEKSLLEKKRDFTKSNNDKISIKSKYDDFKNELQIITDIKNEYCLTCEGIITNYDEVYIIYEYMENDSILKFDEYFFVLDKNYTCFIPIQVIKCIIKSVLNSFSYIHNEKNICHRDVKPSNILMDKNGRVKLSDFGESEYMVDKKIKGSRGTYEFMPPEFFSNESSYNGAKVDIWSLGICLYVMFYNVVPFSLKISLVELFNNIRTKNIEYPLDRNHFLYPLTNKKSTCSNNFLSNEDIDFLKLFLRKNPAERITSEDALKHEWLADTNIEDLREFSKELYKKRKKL
Sequence of Plasmodium falciparum protein kinase 6 (PK6, PF3D7_1337100) (Q8IDW1 1-305): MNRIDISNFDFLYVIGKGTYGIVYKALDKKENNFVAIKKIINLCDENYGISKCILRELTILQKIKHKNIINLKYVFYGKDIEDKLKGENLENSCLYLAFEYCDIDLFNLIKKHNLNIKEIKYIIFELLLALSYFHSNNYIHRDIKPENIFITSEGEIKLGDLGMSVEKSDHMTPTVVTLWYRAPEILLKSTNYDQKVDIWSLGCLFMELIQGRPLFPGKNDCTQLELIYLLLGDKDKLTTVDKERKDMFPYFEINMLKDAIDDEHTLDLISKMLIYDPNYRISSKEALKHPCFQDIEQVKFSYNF

| Compound | growth inhibition [1] | inhibition [2] | inhibition [3] | growth inhibition [4] | outcome [5] | outcome [6] | outcome [7] | outcome [8] |
| --- | --- | --- | --- | --- | --- | --- | --- | --- |
| CCOc1ccc(OCC)c(N2CCN(CCCCNC(=O)c3ccc(NC(=O)c4ccc(Cl)cc4)cc3)CC2)c1 | 40% | 13% | 1% | 97% (active) | inactive | inactive | inactive | inactive |
| CCCNCc1ccc(-c2ccc(CN(CCOC)C(=O)c3cccc(C#N)c3)cc2)nc1 | 14% | -2% | -2% | 84% (active) | inactive | inactive | inactive | inactive |
| Cc1ccc(C(=O)NCC2CCN(c3ccc(C(F)(F)F)cc3NC(=O)c3ccco3)CC2)cn1 | 73% (active) | 9% | 0% | 91% (active) | inactive | inactive | inactive | inactive |
| CCCCCCOc1ccc(C(=O)N(Cc2ccccc2)c2c(-c3ccccc3)nc3cc(C)ccn23)cc1 | 96% (active) | -8% | 3% | 95% (active) | inactive | inactive | inactive | inactive |
| CCC(C)NCCC(c1ccccc1)c1ccccc1O (configuration not stated) | 74% (active) | 4% | 4% | 97% (active) | inactive | inactive | inactive | inactive |
| CC(C)(C)c1ccc(CN2CCCCC(NC(=O)c3cc(-c4ccccc4Cl)cs3)C2)cc1 (configuration not stated) | 98% (active) | 3% | -1% | 101% (active) | inactive | inactive | inactive | inactive |
| COC(=O)C(=C(C)C)N1C(=O)[C@@H](NC(=O)OCc2ccccc2)[C@H]1SS[C@@H]1[C@H](NC(=O)OCc2ccccc2)C(=O)N1C(C(=O)OC)=C(C)C | 96% (active) | 18% | -5% | 97% (active) | inactive | inactive | inactive | inactive |
| CCCOc1ccc(NC(=O)c2cccs2)cc1Cl | 86% (active) | 1% | -4% | 88% (active) | inactive | inactive | inactive | inactive |
| O=C(/C=C/c1ccc(Cl)c(Cl)c1)NCCCCCN1CCC(NC(=O)c2cc(Cl)ccc2F)CC1 | 32% | 48% | 4% | 92% (active) | inactive | inactive | inactive | inactive |
| CC(CCON1C(N)=NC(N)=NC1(C)C)c1ccc(Cl)c(Cl)c1 (configuration not stated) | 97% (active) | 60% (active) | -3% | 98% (active) | inactive | inactive | inactive | inactive |
| COc1ccc(-c2cccc(NC(=O)c3ccc(C#N)cc3)c2)cc1CN(C)CCN(C)C | 18% | 14% | 3% | 90% (active) | inactive | inactive | inactive | inactive |
| COc1ccc(-c2csc3ncnc(Cl)c23)cc1OC | 84% (active) | -25% | 4% | 93% (active) | inactive | inactive | inactive | inactive |
| Cc1cc(N[C@@H](Cc2ccccc2)C(=O)Nc2ccccc2)nc(Nc2ccccc2)n1 | 69% (active) | 8% | -1% | 101% (active) | inactive | inactive | inactive | inactive |
| O=C(Nc1ccccc1)c1nn(CCCN2CCC(N3CCCC3)CC2)cc1-c1ccc(Cl)c(Cl)c1 | 98% (active) | 31% | -2% | 103% (active) | inactive | inactive | inactive | inactive |
| NC(N)=NC(=O)Nc1cc(Cl)c(Cl)c(Cl)c1 | 100% (active) | -2% | 6% | 101% (active) | inactive | inactive | inactive | inactive |
| Cc1[nH]c2ccccc2c1C1CCN(CCCCNC(=O)c2ccc(-c3ccc(C#N)cc3)cc2)CC1 | 97% (active) | 19% | -3% | 101% (active) | inactive | inactive | inactive | inactive |
| Cc1c(-c2cccc(C(C)(C)NC3CCN(Cc4ccccc4)CC3)c2)cnc(N)c1C | 39% | 14% | -6% | 100% (active) | inactive | inactive | inactive | inactive |
| CNCCNCc1ccc(-c2ccc(-c3nc4ccc(F)cc4[nH]3)cc2)cc1 | 97% (active) | 30% | 4% | 98% (active) | inactive | inactive | inactive | inactive |
| COc1cccc(NC(=O)Nc2ccc(Nc3nc(C)cc(N4CCCC4)n3)cc2)c1 | 100% (active) | 28% | -1% | 101% (active) | inactive | inactive | inactive | inactive |
| Cc1ccc2nc(-c3cc(-c4cccc(CCN5CCOCC5)c4)cnc3N)[nH]c2c1 | 99% (active) | 50% (active) | -5% | 101% (active) | inactive | inactive | inactive | inactive |

| Compound | growth inhibition [1] | inhibition [2] | inhibition [3] | growth inhibition [4] | outcome [5] | outcome [6] | outcome [7] | outcome [8] |
| --- | --- | --- | --- | --- | --- | --- | --- | --- |
| O=C(Nc1cccc(-c2nc3ccccc3[nH]2)c1)c1ccc(-c2cccc([N+](=O)[O-])c2)o1 | 28% | 22% | -1% | 93% (active) | inactive | inactive | inactive | inactive |
| O=C(/C=C/c1ccc(Cl)c(Cl)c1)N1CCN(C(=O)Nc2ccc(F)c(Cl)c2)CC1 | 87% (active) | 19% | -6% | 97% (active) | inactive | inactive | inactive | inactive |
| Cc1nc(Nc2ccncc2)cc(-c2ccncc2)n1 | 3% | 6% | -2% | 100% (active) | inactive | inactive | inactive | inactive |
| Cn1cncc1C(=O)Nc1cccc(-c2cccc(-c3nc4ccc(C(F)(F)F)cc4[nH]3)c2)c1 | 99% (active) | 38% | 0% | 103% (active) | inactive | inactive | inactive | inactive |
| O=C(NC1CCCCC1)N(Cc1ccc(-c2cccc(CNCc3ccc4c(c3)OCO4)c2)cc1)C1CCN(Cc2ccccc2)CC1 | 72% (active) | 23% | 4% | 101% (active) | inactive | inactive | inactive | inactive |
| O=C(Nc1ccc2c(c1)CCC2)c1ccc(N2CCN(c3ccncc3)CC2)cc1 | 75% (active) | 72% (active) | 4% | 101% (active) | inactive | inactive | inactive | inactive |
| CCSc1ccccc1COc1c(C)nc(N)nc1N | 4% | 54% (active) | 3% | 93% (active) | inactive | inactive | inactive | inactive |
| Cc1ccc(N(CCC(=N)N)Cc2ccccc2)cc1 | 95% (active) | 6% | -3% | 96% (active) | inactive | inactive | inactive | inactive |
| CCN(CC)CCN(Cc1ccc(-c2ccc(C(F)(F)F)s2)cc1)C(=O)Cn1c(CCc2cccc(F)c2F)nc(=O)c2ccccc21 | 31% | 43% | 3% | 94% (active) | inactive | inactive | inactive | inactive |
| CCOc1cc2ncnc(Nc3ccc(OCc4ccccc4F)c(Cl)c3)c2cc1OCC | 74% (active) | 4% | -2% | 101% (active) | inactive | inactive | inactive | inactive |
| NC(N)=Nc1ccc(OCCCCCOc2ccc(N=C(N)N)c(Cl)c2)cc1Cl | 92% (active) | 18% | 6% | 92% (active) | inactive | inactive | inactive | inactive |
| O=C(NCCN1CCCC1)c1cccc(-c2ccc(-c3nc4ccccc4[nH]3)s2)c1 | 13% | 27% | 4% | 96% (active) | inactive | inactive | inactive | inactive |
| O=C(NC1CCN(CC2(c3ccccc3F)CCCC2)CC1)c1ccn[nH]1 | 91% (active) | -5% | -1% | 93% (active) | inactive | inactive | inactive | inactive |
| CN1CCC(N2CCN(Cc3ccc(-c4cccc(-c5nc6ccccc6[nH]5)c4)cc3)CC2)CC1 | 100% (active) | 48% | -1% | 99% (active) | inactive | inactive | inactive | inactive |
| COc1ccc(NC(=O)Nc2cc(C)nc3ccccc23)cc1Cl | 49% | 4% | -2% | 104% (active) | inactive | inactive | inactive | inactive |
| O=C(Nc1ccccc1)c1ccc(N2CCC(COc3cccc(C(F)(F)F)c3)CC2)nc1 | 83% (active) | 11% | -3% | 96% (active) | inactive | inactive | inactive | inactive |
| Cc1cccc(NC(=O)c2ccc(C(=O)NC3CCN(CC4CCCCC4)CC3)cc2)c1 | 18% | 14% | -1% | 95% (active) | inactive | inactive | inactive | inactive |
| COC(=O)[C@@H](NC(=O)[C@H](CC(C)C)Nc1ccc(C#N)c2ccccc12)c1ccc(O)cc1 | 87% (active) | 4% | 0% | 98% (active) | inactive | inactive | inactive | inactive |
| Cn1cccc1C(=O)C(=O)Nc1ccc(-c2ccc(-c3nc4ccc(F)cc4[nH]3)cc2)cc1 | 33% | 44% | -3% | 92% (active) | inactive | inactive | inactive | inactive |
